From PubChem BioAssay (Tox21) come the findings set out here.

Experiment [1] concerns the target Thyrotropin-releasing hormone receptor (Homo sapiens) (UniProt P34981). The experiment can be described thus: qHTS assay to identify small molecule agonists of the thyrotropin-releasing hormone receptor (TRHR) signaling pathway (AID 1346891; calls by dose curve;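 further: HEK293 cells expressing TRHR with calcium dye readout; series mostly up to about 58 µM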). The essentials:
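Kinetic fluorescence (3 min, 1 s intervals) reported intracellular calcium after compound transfer onto TRHR-Hek293 cells pre-loaded with dye for 2 h at 37 °C.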
Background: qHTS replaces the single test concentration by a dilution series.

A short description of experiment [2]: Human pregnane X receptor (PXR) small molecule agonists, qHTS cell viability counter screen (AID 1346977). Further: nearly all actives have a fitted effect of over 50% in size. The essentials: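 HepG2 cells stably carrying the PXR-Luc reporter are cultured with 5% charcoal-stripped FBS and treated with compounds for 24hr. CellTiter-Fluor is added at 23hr and fluorescence is read after 1hr.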
Experiment [3] is described as follows: Caspase-3/7 induction in HepG2 cells by small molecules, qHTS assay (AID 1346978). Further: nearly all actives have a fitted effect of over 15% in size. The gist of the method: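 Wild-type HepG2 cells, 2,000/well, settled 5 hr at 37 C and 5% CO2, then compound-treated for 17 hr; caspase-3/7 activity read by luminescent Caspase-Glo 3/7 after 30 min at room temperature.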
A short description of experiment [4]: Caspase-3/7 induction in CHO-K1 cells by small molecules, qHTS cell viability counter screen (AID 1346979). Further: nearly all actives have a fitted effect of over 35% in size. The essentials:
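Seeding: 1,500 CHO-K1 cells/well. Rest: 5hr, 37C. Treatment: compounds in DMSO, 16hr. Read: CellTiter-Fluor, 1hr, fluorescence.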

Experiment [5] can be described thus: Caspase-3/7 induction in CHO-K1 cells by small molecules, qHTS assay (AID 1346980). Further: nearly all actives have a fitted effect of over 15% in size. The gist of the method:
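Wild-type CHO-K1 cells exposed to compounds for 17hr at 37 C, 5% CO2. Caspase-3/7 activity then measured by Caspase-Glo 3/7 luminescence after 30min at room temperature.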

Experiment [6] in a line: Caspase-3/7 induction in HepG2 cells by small molecules, qHTS cell viability counter screen (AID 1346981). Further: series mostly up to about 92 µM; nearly all actives have a fitted effect of over 30% in size. The essentials: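 Wild-type HepG2 cells (2,000/well) were allowed to settle for 5 hr at 37 C, 5% CO2, then dosed with compounds in DMSO by pin transfer. After 16 hr at 37 C, CellTiter-Fluor was added and fluorescence read 1 hr later.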
Experiment [7] addresses Nuclear receptor subfamily 1 group I member 2 (Homo sapiens) (UniProt O75469). Description: Human pregnane X receptor (PXR) small molecule agonists, qHTS assay (AID 1346982). Further: nearly all actives have a fitted effect of over 35% in size. Further: potency means the concentration at half of the fitted maximal effect. The gist of the method:
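PXR-Luc HepG2 cells (CYP3A4 promoter-driven luciferase) were seeded in medium with 5% charcoal-stripped FBS, left 5 hr at 37 C, then exposed to compounds in DMSO for 24 hr. Luminescence was read after ONE-Glo addition.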

Experiment [8] has the same target. Description: CYP3A4 induction through human pregnane X receptor (PXR) by small molecules, qHTS assay (AID 1346984). Further: nearly all actives have a fitted effect of over 40% in size. The gist of the method: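 DPX-2 cells (HepG2 co-transfected with PXR and CYP3A4 promoter-luciferase) treated with compounds 24 h at 37C; luciferin-IPA CYP3A4 substrate 3uM final added for 3 h, then One-Glo; luminescence read. qHTS format.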
For experiment [9] the target is unchanged. The experiment can be described thus: Human pregnane X receptor (PXR) activation by small molecules, qHTS assay (AID 1346985). Further: nearly all actives have a fitted effect of over 40% in size. The essentials:
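DPX-2 cells (HepG2 co-transfected with a PXR response element and a CYP3A4-promoter luciferase construct) were seeded at 2,000 per well, rested 5 hr at 37C, then exposed to DMSO-dissolved compounds for 24 hr. Activation was read as luciferase luminescence.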

Experiment [10] addresses Cytochrome P450 1A2 (Homo sapiens) (UniProt P05177). The experiment can be described thus: Cytochrome P450 Family 1 Subfamily A Member 2 (CYP1A2) small molecule antagonists: luciferase reporter qHTS assay (AID 1671199). Further: series mostly up to about 120 µM; nearly all actives have a fitted effect of over 50% in size. The gist of the method:
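Human CYP1A2 activity measured with a P450-Glo proluciferin substrate; compounds in DMSO preincubated 10 min at room temperature with enzyme-substrate mix, then NADPH regeneration system added for 1 h. Luciferin detection reagent, 20 min, luminescence read.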
In general terms: A reporter such as luciferase makes a cellular process visible.

In experiment [11] the target is Cytochrome P450 2D6 (Homo sapiens) (UniProt P10635). The experiment can be described thus: Cytochrome P450 Family 2 Subfamily D Member 6 (CYP2D6) small molecule antagonists: luciferase reporter qHTS assay (AID 1671196). Further: nearly all actives have a fitted effect of over 50% in size. Further: potency means the concentration at half of the fitted maximal effect. On activity change, negative = inhibition: series mostly up to about 120 µM. The gist of the method:
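CYP2D6 enzyme–substrate mix was held with compound for 10 min at room temperature, then NADPH regeneration solution was added and the reaction ran 1 h at room temperature. Luciferin product was detected by luminescence after 20 min with detection reagent.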

The target of experiment [12] is Cytochrome P450 2C19 (Homo sapiens) (UniProt P33261). The experiment can be described thus: Cytochrome P450 Family 2 Subfamily C Member 19 (CYP2C19) small molecule antagonists: luciferase reporter qHTS assay (AID 1671197). Further: series mostly up to about 120 µM; nearly all actives have a fitted effect of over 65% in size. The gist of the method: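 Luminescent readout of CYP2C19 activity: luciferin product detected 20 min after adding detection reagent. Before that, compound and enzyme-substrate mix preincubated 10 min at room temperature; NADPH-regenerating system started a 1 h, 37C reaction. Ketoconazole as positive control.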
Chain of Cytochrome P450 2C19 (Homo sapiens) (P33261 whole entry, looked up): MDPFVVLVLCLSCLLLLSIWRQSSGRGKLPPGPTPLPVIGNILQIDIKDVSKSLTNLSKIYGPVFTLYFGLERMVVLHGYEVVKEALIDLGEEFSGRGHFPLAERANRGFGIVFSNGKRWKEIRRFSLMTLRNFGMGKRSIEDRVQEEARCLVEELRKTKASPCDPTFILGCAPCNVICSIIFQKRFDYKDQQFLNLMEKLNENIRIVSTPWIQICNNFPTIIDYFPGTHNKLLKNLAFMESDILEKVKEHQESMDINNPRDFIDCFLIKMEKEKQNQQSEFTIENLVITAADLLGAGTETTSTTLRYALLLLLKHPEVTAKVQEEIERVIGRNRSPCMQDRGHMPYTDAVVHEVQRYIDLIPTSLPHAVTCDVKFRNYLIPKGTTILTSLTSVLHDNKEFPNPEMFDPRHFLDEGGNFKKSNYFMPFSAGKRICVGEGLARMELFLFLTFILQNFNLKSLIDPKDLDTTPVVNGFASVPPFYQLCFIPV

The target in experiment [13] is Cytochrome P450 2C9 (Homo sapiens) (UniProt P11712). The experiment can be described thus: Cytochrome P450 Family 2 Subfamily C Member 9 (CYP2C9) small molecule antagonists: luciferase reporter qHTS assay (AID 1671198). Further: series mostly up to about 120 µM; nearly all actives have a fitted effect of over 50% in size. The gist of the method: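 P450-Glo proluciferin substrate with CYP2C9 enzyme; 10 min RT preincubation, then NADPH regeneration 1 h at 37C; luciferin detection reagent 20 min RT, luminescence in relative luminescence units.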
Chain of Cytochrome P450 2C9 (Homo sapiens) (P11712 whole entry, looked up): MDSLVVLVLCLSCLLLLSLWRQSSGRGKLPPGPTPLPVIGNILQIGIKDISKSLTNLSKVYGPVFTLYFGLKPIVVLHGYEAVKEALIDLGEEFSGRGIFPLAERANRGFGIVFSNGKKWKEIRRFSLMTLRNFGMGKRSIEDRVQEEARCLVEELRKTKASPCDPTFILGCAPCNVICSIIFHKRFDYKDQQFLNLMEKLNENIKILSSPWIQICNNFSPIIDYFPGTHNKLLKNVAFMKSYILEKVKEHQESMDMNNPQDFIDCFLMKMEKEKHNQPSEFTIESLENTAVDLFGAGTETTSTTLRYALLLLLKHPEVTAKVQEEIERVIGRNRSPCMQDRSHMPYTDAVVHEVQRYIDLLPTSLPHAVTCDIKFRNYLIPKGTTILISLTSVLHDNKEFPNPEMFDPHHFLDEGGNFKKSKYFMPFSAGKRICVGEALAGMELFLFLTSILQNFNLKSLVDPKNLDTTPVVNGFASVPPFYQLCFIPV

In experiment [14] the target is Voltage-gated inwardly rectifying potassium channel KCNH2 (Homo sapiens) (UniProt Q12809). The experiment can be described thus: Human Ether-a-go-go-Related Gene (hERG) channel small molecule antagonists: fluorescence cell-based qHTS assay (AID 1671200). The gist of the method: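 First, 1000 cells per well are seeded and cultured overnight at 37 C. Next, FluxOR II dye is loaded for 1 h at room temperature, protected from light. After 10 more minutes, stimulus is added and fluorescence is read.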
Chain of Voltage-gated inwardly rectifying potassium channel KCNH2 (Homo sapiens) (Q12809 whole entry, looked up): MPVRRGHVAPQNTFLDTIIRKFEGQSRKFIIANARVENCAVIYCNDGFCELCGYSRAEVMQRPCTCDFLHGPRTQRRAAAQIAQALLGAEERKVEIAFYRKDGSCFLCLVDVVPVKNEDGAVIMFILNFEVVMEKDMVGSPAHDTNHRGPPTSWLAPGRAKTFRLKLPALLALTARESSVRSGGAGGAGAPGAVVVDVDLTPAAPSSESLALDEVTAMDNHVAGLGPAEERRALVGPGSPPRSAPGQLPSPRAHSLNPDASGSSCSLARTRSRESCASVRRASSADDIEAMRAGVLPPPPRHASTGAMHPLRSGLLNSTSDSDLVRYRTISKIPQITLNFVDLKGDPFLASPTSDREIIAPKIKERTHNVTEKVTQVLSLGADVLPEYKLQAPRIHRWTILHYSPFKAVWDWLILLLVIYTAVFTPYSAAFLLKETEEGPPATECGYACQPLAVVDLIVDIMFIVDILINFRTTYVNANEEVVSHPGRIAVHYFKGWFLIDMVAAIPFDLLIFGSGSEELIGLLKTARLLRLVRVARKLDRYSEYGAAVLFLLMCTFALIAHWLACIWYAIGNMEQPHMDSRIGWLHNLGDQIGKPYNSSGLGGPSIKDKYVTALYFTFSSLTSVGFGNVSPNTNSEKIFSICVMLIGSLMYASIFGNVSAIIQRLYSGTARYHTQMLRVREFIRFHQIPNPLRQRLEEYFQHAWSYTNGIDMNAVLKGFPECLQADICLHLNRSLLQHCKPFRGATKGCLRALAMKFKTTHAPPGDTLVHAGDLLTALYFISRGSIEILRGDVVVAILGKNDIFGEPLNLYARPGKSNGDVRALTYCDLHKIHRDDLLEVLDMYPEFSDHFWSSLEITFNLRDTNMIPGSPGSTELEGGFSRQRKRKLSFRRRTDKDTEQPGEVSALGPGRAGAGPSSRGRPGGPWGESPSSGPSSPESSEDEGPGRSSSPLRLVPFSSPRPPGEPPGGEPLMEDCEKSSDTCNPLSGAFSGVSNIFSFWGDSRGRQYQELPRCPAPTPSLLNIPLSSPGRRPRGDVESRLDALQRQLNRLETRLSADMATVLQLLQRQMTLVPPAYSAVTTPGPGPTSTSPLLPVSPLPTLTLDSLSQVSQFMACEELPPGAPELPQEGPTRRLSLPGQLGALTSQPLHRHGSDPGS
(In general: Block of hERG is tested as a sign of cardiac risk.)

The target of experiment [15] is Cytochrome P450 3A4 (Homo sapiens) (UniProt P08684). The experiment can be described thus: Cytochrome P450 Family 3 Subfamily A Member 4 (CYP3A4) small molecule antagonists: luciferase reporter qHTS assay (AID 1671201). The essentials:
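Enzyme and proluciferin substrate are mixed with test chemicals for 10 min, then NADPH regeneration system drives turnover for 1 h at room temperature. A detection reagent halts the reaction; luminescence after 20 min gives relative activity.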

The target in experiment [16] is Nuclear receptor subfamily 1 group I member 2 (Rattus norvegicus) (UniProt Q9R1A7). The experiment can be described thus: Rat pregnane X receptor (rPXR) activation by small molecules, qHTS assay (AID 1346983). Further: nearly all actives have a fitted effect of over 20% in size. Particulars: rPXR luciferase reporter cells, One-Glo luminescence, 24 h; max activation: hits give high values. The gist of the method: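 Cell-based rPXR activation assay: rPXR cells, 2,000 per well, rested 5hr at 37 C, then exposed to compounds in DMSO for 24 hr at 37 C. Luciferase activity read by One-Glo luminescence after 30 min at room temperature.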
Chain of Nuclear receptor subfamily 1 group I member 2 (Rattus norvegicus) (Q9R1A7 whole entry, looked up): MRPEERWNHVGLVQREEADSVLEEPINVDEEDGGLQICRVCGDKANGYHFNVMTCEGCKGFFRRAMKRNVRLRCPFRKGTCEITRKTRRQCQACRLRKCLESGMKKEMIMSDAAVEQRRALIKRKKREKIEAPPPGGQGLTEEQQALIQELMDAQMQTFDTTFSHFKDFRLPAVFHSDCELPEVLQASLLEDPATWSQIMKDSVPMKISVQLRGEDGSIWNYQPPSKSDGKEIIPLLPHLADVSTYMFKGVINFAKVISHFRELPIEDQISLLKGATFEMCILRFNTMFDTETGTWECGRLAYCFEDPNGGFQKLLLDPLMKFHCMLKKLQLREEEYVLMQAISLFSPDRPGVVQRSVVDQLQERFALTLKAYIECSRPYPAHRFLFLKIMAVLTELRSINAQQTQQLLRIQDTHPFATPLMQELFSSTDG

Structures are written as SMILES. Values without a mark were called inactive. Results filed as inconclusive are left out. The source made the active and inactive calls. Unless noted, the call rests on the fitted dose curve; in most records, active means well fitted curve in the direction sought with a large enough effect in the repeat runs; inconclusive means weak or mixed curves; inactive means no such curve, though single readings can be large; an effect the other way counts as inactive or inconclusive.
On the % scale 0 is the no-effect control and ±100 the full control effect.

Chain of Cytochrome P450 2D6 (Homo sapiens) (P10635 whole entry, looked up): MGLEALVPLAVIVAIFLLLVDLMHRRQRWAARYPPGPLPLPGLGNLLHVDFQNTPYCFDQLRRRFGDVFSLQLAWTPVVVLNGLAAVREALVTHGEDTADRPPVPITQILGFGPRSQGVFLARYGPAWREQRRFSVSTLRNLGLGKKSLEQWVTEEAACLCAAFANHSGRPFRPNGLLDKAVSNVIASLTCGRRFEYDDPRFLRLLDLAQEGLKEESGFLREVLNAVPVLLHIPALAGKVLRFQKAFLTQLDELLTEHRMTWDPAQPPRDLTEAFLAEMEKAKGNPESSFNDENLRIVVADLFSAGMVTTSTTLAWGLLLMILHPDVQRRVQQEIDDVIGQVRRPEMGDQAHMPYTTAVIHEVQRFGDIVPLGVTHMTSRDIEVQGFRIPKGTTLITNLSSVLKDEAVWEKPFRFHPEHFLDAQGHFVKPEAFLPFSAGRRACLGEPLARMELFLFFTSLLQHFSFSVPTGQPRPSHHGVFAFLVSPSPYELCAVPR
Chain of Cytochrome P450 1A2 (Homo sapiens) (P05177 whole entry, looked up): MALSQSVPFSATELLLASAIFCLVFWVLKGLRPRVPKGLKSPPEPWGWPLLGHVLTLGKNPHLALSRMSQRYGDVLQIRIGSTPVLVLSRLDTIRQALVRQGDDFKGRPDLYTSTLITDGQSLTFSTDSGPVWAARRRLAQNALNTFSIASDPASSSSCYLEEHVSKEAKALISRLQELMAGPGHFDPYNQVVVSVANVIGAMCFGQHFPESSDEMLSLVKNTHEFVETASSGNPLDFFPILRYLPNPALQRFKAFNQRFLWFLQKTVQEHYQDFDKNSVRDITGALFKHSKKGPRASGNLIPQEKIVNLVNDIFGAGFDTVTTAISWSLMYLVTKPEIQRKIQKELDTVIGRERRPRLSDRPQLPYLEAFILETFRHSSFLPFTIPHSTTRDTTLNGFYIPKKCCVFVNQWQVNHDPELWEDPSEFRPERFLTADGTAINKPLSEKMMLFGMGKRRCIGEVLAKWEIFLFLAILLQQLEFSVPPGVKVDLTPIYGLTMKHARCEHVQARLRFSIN
Chain of Cytochrome P450 3A4 (Homo sapiens) (P08684 whole entry, looked up): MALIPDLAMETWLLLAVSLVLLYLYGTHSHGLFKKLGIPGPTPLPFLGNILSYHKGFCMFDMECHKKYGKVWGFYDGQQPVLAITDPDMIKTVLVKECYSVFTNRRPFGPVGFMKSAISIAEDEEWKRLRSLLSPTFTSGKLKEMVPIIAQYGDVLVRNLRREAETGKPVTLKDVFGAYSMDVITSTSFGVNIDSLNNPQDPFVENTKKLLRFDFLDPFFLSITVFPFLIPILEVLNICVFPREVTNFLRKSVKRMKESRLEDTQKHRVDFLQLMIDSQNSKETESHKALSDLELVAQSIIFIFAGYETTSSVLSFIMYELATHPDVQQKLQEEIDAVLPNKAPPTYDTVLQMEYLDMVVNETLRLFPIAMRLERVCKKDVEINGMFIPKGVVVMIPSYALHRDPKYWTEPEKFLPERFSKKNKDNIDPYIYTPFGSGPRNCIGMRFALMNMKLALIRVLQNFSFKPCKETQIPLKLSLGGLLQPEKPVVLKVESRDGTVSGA
Chain of Thyrotropin-releasing hormone receptor (Homo sapiens) (P34981 whole entry, looked up): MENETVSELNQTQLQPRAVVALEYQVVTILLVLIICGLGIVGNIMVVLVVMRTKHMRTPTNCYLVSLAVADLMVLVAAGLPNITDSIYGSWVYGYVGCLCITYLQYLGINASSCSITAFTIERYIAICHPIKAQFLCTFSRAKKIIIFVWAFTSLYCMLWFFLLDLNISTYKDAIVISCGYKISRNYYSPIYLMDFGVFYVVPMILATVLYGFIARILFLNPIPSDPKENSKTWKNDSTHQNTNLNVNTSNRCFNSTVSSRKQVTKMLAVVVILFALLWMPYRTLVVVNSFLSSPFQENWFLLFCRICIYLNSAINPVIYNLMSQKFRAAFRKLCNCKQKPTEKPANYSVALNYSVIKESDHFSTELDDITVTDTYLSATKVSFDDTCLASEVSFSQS
Chain of Nuclear receptor subfamily 1 group I member 2 (Homo sapiens) (O75469 whole entry, looked up): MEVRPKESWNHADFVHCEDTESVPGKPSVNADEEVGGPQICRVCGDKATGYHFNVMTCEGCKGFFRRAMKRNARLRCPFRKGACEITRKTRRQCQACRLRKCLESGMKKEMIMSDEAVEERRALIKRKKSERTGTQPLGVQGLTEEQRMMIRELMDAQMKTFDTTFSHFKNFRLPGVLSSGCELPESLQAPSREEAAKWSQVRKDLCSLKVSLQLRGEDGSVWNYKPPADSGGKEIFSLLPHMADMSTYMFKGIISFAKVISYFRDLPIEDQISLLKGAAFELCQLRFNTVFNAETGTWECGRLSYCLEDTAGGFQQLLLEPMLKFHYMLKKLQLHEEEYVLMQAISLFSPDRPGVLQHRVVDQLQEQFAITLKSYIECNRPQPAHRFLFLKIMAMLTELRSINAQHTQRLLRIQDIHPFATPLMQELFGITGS

For `NS(=O)(=O)c1cc2c(cc1C(F)(F)F)NC(Cc1ccccc1)NS2(=O)=O` (configuration not stated), the result in [1], in experiment [3], in [5] and in [6] was inactive. For the same compound, the Potency result in [2], in [4], in experiment [7], in experiment [8], in experiment [9] and in [10] was “inactive” throughout.

With `CNc1ncnc2nc[nH]c12`, the compound was called inactive in experiment [1], in experiment [3], in experiment [5] and in [6]. In addition, the Potency entry in experiment [2], in experiment [4], in experiment [11], in [12], in experiment [13] and in [10] was “inactive” throughout. The Potency result in experiment [14] and in experiment [15] was “inactive” in each case. For the same compound, the Potency in [7] was 9.86 µM (active).

On to `O=C(O)C1CCC1`, for which the call in experiment [1], in experiment [3], in experiment [5] and in experiment [6] was inactive. Besides, the Potency result in experiment [2], in [4], in experiment [7], in experiment [11], in experiment [12] and in [13] was “inactive” throughout. Moreover, the Potency result in experiment [10], in [14] and in experiment [15] was “inactive” each time.

With `COc1cccc(Br)c1`, the compound was called inactive in experiment [1], in experiment [3], in experiment [5] and in [6]. Moreover, the Potency entry in [2], in experiment [4], in experiment [7], in experiment [11], in experiment [12] and in [13] was “inactive” in each case. The Potency result in experiment [10] and in [15] was “inactive” in each case.

Turning to `CC(C)CCCC(C)NCCC(C)C` (configuration not stated), the compound was called inactive in [1], in experiment [3], in experiment [5] and in experiment [6]. Moreover, the Potency entry in [2], in experiment [4], in experiment [7], in experiment [12], in experiment [13] and in experiment [10] was “inactive” each time. Further, the Potency result in [14] and in experiment [15] was “inactive” throughout. The Potency in [11] was 1.23 µM (active).

As to `CNC(=O)c1c(I)c(NC(=O)CCCCC(=O)Nc2c(I)c(C(=O)O)c(I)c(C(=O)NC)c2I)c(I)c(C(=O)O)c1I`, the compound was called inactive in experiment [1], in experiment [3], in [5] and in experiment [6]. In addition, the Potency entry in experiment [2], in [4], in [7], in experiment [11], in [12] and in [13] was “inactive” in each case. Further, the Potency result in [10], in experiment [14] and in experiment [15] was “inactive” in each case.

Consider `CCN(CC)S(=O)(=O)c1ccc(C(=O)O)cc1`, for which the compound was classed as inactive in [1], in [3], in experiment [5] and in experiment [6]. Moreover, the Potency result in experiment [2], in [4], in [7], in experiment [8], in [9] and in [10] was “inactive” each time. For the same compound, the Potency in experiment [11] was 38.9 µM (active).

`NCC[C@H](O)C(=O)N[C@@H]1C[C@H](N)[C@@H](O[C@H]2O[C@H](CN)[C@@H](O)[C@H](O)[C@H]2O)[C@H](O)[C@H]1O[C@H]1O[C@H](CO)[C@@H](O)[C@H](N)[C@H]1O`: the values for the activation in experiment [1] and in experiment [7] were -0.0262% [at 0.218 µM] and -0.318% [at 0.349 µM], respectively. Besides, the activity change, negative = cytotoxicity in experiment [2] is -0.464% [at 0.349 µM]; in experiment [4] it was -5.52% [at 0.349 µM]; in [6], -0.33% [at 0.349 µM]. Moreover, the caspase activation in experiment [3] is -1.92% [at 0.349 µM]. Besides, in experiment [5], the caspase-3/7 activation was -0.155% [at 0.349 µM]. In addition, the max activation in experiment [16] is -10.2%. Further, the Potency result in experiment [8] and in experiment [9] was “inactive” in each case. Moreover, the activity change, negative = inhibition in experiment [11] is -0.464% [at 0.435 µM]; in [12] it was 3.5% [at 0.435 µM]; in experiment [13] it was 0.45% [at 0.435 µM]; in experiment [10] it was 12.4% [at 0.435 µM]; in [14], 0.203% [at 0.29 µM]; in experiment [15], 8.51% [at 0.435 µM].

`CC(C)COC(=O)c1ccccc1O`: the outcome in experiment [1], in experiment [3], in experiment [5] and in experiment [6] was inactive. For the same compound, the Potency entry in [2], in experiment [4], in experiment [7], in experiment [11], in experiment [12] and in experiment [13] was “inactive” throughout. The Potency result in experiment [14] is “inactive”.
